HepG2 tox: kills HepG2 cells in TGF-b inhibitor counter-screen | Potency, µM (doses to about 46.1 µM), without a hit: top-dose activity change, negative = cytotoxicity, actives largely listed as cytotoxic | HepG2 CAGA-GFP viability, ATP luminescence, 18 h | hit rate 0.76% among 410,000
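CellTiter-Glo luminescence gave cytotoxicity after 18 hours at 37 degrees C. The cells were HepG2 CAGA-GFP in 1% FBS DMEM, stimulated with 500 pg/mL TGF-beta after compound addition. %Activity was normalised to no-cell wells (complete cell-killing) and DMSO (no toxicity), and curves were fitted and classified.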
TGFb inhibitor: inhibitors of TGF-b signaling | hit rate 1.2% among 410,000 | Potency, µM (series often up to 46.1 µM), inactives show at the top dose activity, negative = inhibition, hits mostly inhibitors | HepG2 CAGA-GFP TGF-b/SMAD3 reporter, GFP fluorescence, 18 h; TGF-beta stimulated, 500 pg/mL final; further: on the % scale 0 is the no-effect control and ±100 the full control effect; nearly all actives have a fitted effect of over 65% in size
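First, reporter cells (HEPG2 CAGA-GFP) rested 2 h at 37 degrees C. Next, compounds were pinned in and TGF-beta added to 500 pg/mL final. After 18 h, GFP was imaged per cell and summed per well.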
TDP1 cell CPT: growth inhibition of DT40 Tdp1-/-;hTDP1 cells with camptothecin (screen for TDP1 inhibitors). AID 686979. Potency, µM (doses to about 46.2 µM), inactives show top-dose activity change, negative = growth inhibition, usual class: inhibitors. chicken DT40 Tdp1-/-;hTDP1 cells + 20 nM CPT, ATP luminescence, 48 h. hit rate 12% among 420,000; further: on the % scale 0 is the no-effect control and ±100 the full control effect; nearly all actives have a fitted effect of over 55% in size
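Cell growth measured by CellTiter-Glo luminescence after a minimum 48 h, 37 C compound exposure with 20 nM CPT in Tdp1-knockout DT40 cells stably expressing hTDP1, seeded 400/well; qHTS titration format.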
HT1080NT lethal: kills 2HG-producing HT-1080-NT fibrosarcoma cells; Potency, µM (top dose mostly 46.1 µM), without a hit: at the top dose activity, negative = less viability, most hits filed as cytotoxic; hit rate 1.6% among 360,000; HT-1080-NT fibrosarcoma viability, CellTiter-Glo ATP luminescence, 48 h; AID 686970;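 further: NT is the 2HG producing partner of a matched IDH1 knockdown line; 0% = DMSO-treated cells and -100% = media-only wells without cells; nearly all actives have a fitted effect of over 55% in size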
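HT-1080-NT fibrosarcoma cells (2HG-overproducing), 750 cells/well in RPMI with 5% FBS, dosed after 2 h and incubated 48 h at 37C. CellTiter-Glo luminescence normalized to DMSO and no-cell wells; concentration-response curves fitted and classed.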
TDP1 cell noCPT: qHTS for Inhibitors of human tyrosyl-DNA phosphodiesterase 1 (TDP1): qHTS in cells in absence of CPT; Potency, µM (doses to about 46.2 µM), for the others: at the top dose activity change, negative = growth inhibition, actives largely listed as inhibitors; DT40 Tdp1-/- hTDP1 cells, no CPT, ATP luminescence, 48 h; hit rate 15% among 420,000; further: on the % scale 0 is the no-effect control and ±100 the full control effect; nearly all actives have a fitted effect of over 55% in size
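DT40 Tdp1-/-;hTDP1 cells, no CPT (DMSO vehicle only), 400 cells/well; compounds pin-transferred; ≥48 hr, 37 °C; CellTiter-Glo 30 min RT dark, luminescence read.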
HT1080 IDH1KD tx: kills HT-1080 cells with IDH1 knockdown; HT-1080 IDH1 knockdown viability, ATP luminescence, 48 h; Potency, µM (titrated, usually from 46.1 µM), for the others: top-dose activity, negative = toxicity, usual class: cytotoxic; hit rate 2% among 360,000; AID 686971;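 further: 0% = DMSO wells and -100% = cell-free medium wells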
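Luminescent ATP read-out (CellTiter-Glo, 10 min at room temperature) after 48 h compound exposure at 37 °C gave viability of IDH1-knockdown HT-1080 cells. Activity was normalised to DMSO and cell-free wells, then fitted as concentration-response curves.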
The depositor's hits bear a star; u = inconclusive; x = no result shown; [ ] = remark or other dose. An excerpt weighted towards active compounds, which were near 17% of everything screened. The call rests on the fitted dose curve; in most records, active means well fitted curve in the direction sought with a large enough effect; inconclusive means small, poorly fitted or top-dose-only effect, or another doubt; inactive means no such curve, though single readings can be large; an effect the other way counts as inactive or inconclusive. Potency means the concentration at half of the fitted maximal effect.

SMILES	HepG2 tox	TGFb inhibitor	TDP1 cell CPT	HT1080NT lethal	TDP1 cell noCPT	HT1080 IDH1KD tx
Cc1cccc(N2CCN(C(c3ccc(F)cc3)c3nnc(-c4ccccc4)o3)CC2)c1C (stereo unspecified)	-32%	-28%	u	x	16µM*	x
COc1ccc(S(=O)(=O)n2cnc3ccccc32)cc1	5%	-20%	-13%	21%	-11%	26%
CCCNC(=O)C1(C)CCCN(Cc2cccn2C)C1 (stereo unspecified)	-12%	18%	-30%	3%	1%	12%
O=C(/C=C/c1ccc([N+](=O)[O-])cc1)Nc1cccc(S(=O)(=O)NC2=NCCCCC2)c1	-1%	u	15µM*	0%	15µM*	-8%
Cc1ccc(-n2ncc(C(=O)NCc3cccs3)c2C2CCN(C(=O)OC(C)(C)C)CC2)cc1C	-19%	u	16µM*	x	16µM*	x
Cc1ccc(N(Cc2ccccc2)C(=O)c2ccc(C)c(S(=O)(=O)N3CCOCC3)c2)cc1	-12%	-15%	u	-16%	u	-24%
N[C@@H](CSSC[C@H](N)C(=O)O)C(=O)O	x	x	5%	x	-5%	x
Cc1ccccc1C(=O)N1CCC(C(=O)Nc2ccc(F)cc2F)CC1	-1%	28%	-13%	x	-17%	x
Cc1ccc(C)c(Cn2nc(-c3ccccc3)ccc2=O)c1	-16%	0%	u	u	u	-29%
COc1cc(OC)cc(C2=Cc3ccccc3C(CC(=O)c3ccco3)N2c2ccc(-c3ccc(C(N)=O)cc3)cc2)c1 (stereo unspecified)	x	x	u	u	u	-11%
COc1cccc(/C=C(\C#N)c2nc3ccc(C)cc3[nH]2)c1OCC(=O)O	-49%	4%	-15%	5%	6%	1%
Cc1nc([N+](=O)[O-])c(Br)n1Cc1ccc(Cl)c(Cl)c1	-118%	u	5.2µM*	u	2.6µM*	u
CCc1nc2c(OCc3ccc4c(c3)OCO4)cccn2c1N(C=O)Cc1ccccc1	-21%	-1%	u	3%	u	2%
COCc1ccc(CN2Cc3cc(Cl)ccc3OC(C)C2)o1 (stereo unspecified)	x	x	12%[9.04 µM]	x	-17%	x
CCOc1ccc(N2C(=O)CC(Sc3nc(CC(C)C)ccc3C#N)C2=O)cc1 (stereo unspecified)	1%	-1%	23µM*	8%	u	0%
Cc1cccc(OCc2n(CC(=O)OC3CC(C)CCC3C(C)C)c3ccccc3[n+]2C)c1 (stereo unspecified)	20µM*	16µM*	5.2µM*	18µM*	5.8µM*	8.2µM*
O=C(/C=C/c1cccc(Cl)c1)Nn1c(-c2cccs2)nc2ccccc2c1=O	12%	12%	-1%	-4%	-26%	0%
COc1ccc(C(O)c2ncc(-c3cccc(C(F)(F)F)c3)[nH]2)cc1F (stereo unspecified)	-39%	5%	16µM*	-11%	u	-24%
Nc1c(C(O)(C(F)(F)F)C(F)(F)F)cc(C(O)(C(F)(F)F)C(F)(F)F)c2ccccc12	18µM*	11µM*	u	21µM*	u	23µM*
O=c1cc(CN2CCN(c3ccccc3F)CC2)c2cc3c(cc2o1)CCCC3	18µM*	u	u	4%	u	18%
CC(NC(c1ccccc1)c1ccccc1)C(=O)N1CCCc2ccccc21 (stereo unspecified)	-8%	u	12µM*	-17%	10µM*	-16%
CCOc1ccc(NC(=O)C2CC(=O)NC(=Nc3ccc(Cl)c(Cl)c3)S2)cc1 (stereo unspecified)	-24%	2%	-16%	x	-1%	x
COCCNCC(=O)N1c2ccccc2Sc2ccccc21	6%	5%	-9%	-2%	-17%	-3%
COc1cc(NC(=O)Cn2ccc3ccccc3c2=O)cc(OC)c1OC	-9%	-1%	-21%	x	-8%	x
CCOc1ccc2[nH]c(=O)c(CN(CCc3ccccc3)C(=O)c3cnccn3)cc2c1	0%	1%	u	-1%	16µM*	0%
SMILES	HepG2 tox	TGFb inhibitor	TDP1 cell CPT	HT1080NT lethal	TDP1 cell noCPT	HT1080 IDH1KD tx
Cc1cc(C(=O)N2CCN(S(=O)(=O)c3ccccc3)CC2)c(C)o1	-10%	22%	23µM*	-2%	u	-7%
CCOc1ccc2[nH]c(=O)c(CN(CCO)C(=O)CC)cc2c1	-4%	-4%	-6%	5%	2%	6%
CCCCCCc1ccc(OC(=O)c2ccncc2)cc1	-19%	-10%	-19%	0%	-23%	2%
CCc1ccc(C(=O)OCC(=O)Nc2c(C)n(C)n(-c3ccccc3)c2=O)cc1	-5%	2%	-7%	-5%	-2%	1%
COc1ccc(C2CCCN2C(=O)Nc2ccc(Cl)cc2)cc1OC (stereo unspecified)	13%	13%	u	9%	u	7%
COC(=O)c1ccc(-n2nnc(-c3nsc(NC(=O)c4ccc(Cl)cc4)n3)c2C)cc1	3%	-9%	-18%	x	-4%	x
O=C(CCCl)Nc1cccc2cccnc12	-90%	7.1µM*	x	x	x	x
COc1cc(NC(=O)CNC(=O)Cn2c(C)cc3ccccc3c2=O)cc(OC)c1OC	-3%	23%	13µM*	1%	15µM*	-9%
COc1ccc2nc(NC(=O)CSC(C)C(=O)Nc3cc(C)on3)sc2c1 (stereo unspecified)	-8%	1%	12%	-11%	-28%	3%
CC(C)CN1CCN(Cc2c[nH]c3ccccc23)CC1CCO (stereo unspecified)	-6%	-16%	8.2µM*	8%	u	12%
Cc1ccc(OCC(=O)NCC(=O)OCc2cc(=O)n3nc(CC(C)C)sc3n2)cc1	-26%	-8%	-24%	x	-20%	x
COc1ccccc1NC(=O)N(Cc1ccco1)Cc1cc2cccc(C)c2[nH]c1=O	-22%	u	16µM*	-13%	29µM*	-9%
COC[C@H]1CCCN1c1ccc2c(c1)O[C@@H](COCc1ccccc1)CN([C@@H](C)c1ccccc1)S2(=O)=O	x	x	10µM*	9%	7.3µM*	-2%
Cc1ccc(-c2nnc(N3CCN(C(=O)c4cccs4)CC3)c3ccccc23)cc1	-20%	u	u	-8%	23µM*	-1%
COc1ccc(COCC(O)CN2CCC(CN3C(=O)c4cccc5cccc(c45)C3=O)CC2)cc1OC (stereo unspecified)	-2%	-21%	u	u	21µM*	u
O=C(O)C1CCN(S(=O)(=O)c2ccc(N3CCC(O)CC3)c([N+](=O)[O-])c2)CC1	8%	7%	6%	9%	12%	3%

Screening data as filed in PubChem.
